Reference: PubChem BioAssay AID493170 (National Center for Advancing Translational Sciences (NCATS), 2011)
Records with an inconclusive call do not appear. Values without a mark were called inactive. Calls of active or inactive are those of the source. Calls follow the shape of the dose curve; as a rule, active = well fitted inhibition curve with a large enough effect; inconclusive = small, poorly fitted or top-dose-only effect, or effect the other way; inactive = flat fitted curve, though single readings scatter.

What follows are compounds tested against Ubiquitin carboxyl-terminal hydrolase 2 (Homo sapiens) (UniProt O75604) (assay: Ub-rhodamine 110 based assay for inhibitors Ubiquitin-specific Protease USP2a). Conditions: USP2a Ub-rhodamine110 cleavage, fluorescence; series mostly up to 38.3 µM; activity change, negative = inhibition: at the top concentration.
How it was run: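 Kinetic fluorescence (485/531 nm) read each minute over 7 min after adding Ub-Rhod110 (150 nM final) to USP2a (5 nM final). The enzyme had 30 min RT exposure to compounds beforehand in Tris pH 8.0 buffer with CaCl2, CHAPS and beta-ME.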
% is scaled to controls: 0 for no effect and ±100 for the full control effect; potency is read from the fitted curve at half-maximal effect.
Also: nearly all actives have a fitted effect of over 50% in size.

Sequence of Ubiquitin carboxyl-terminal hydrolase 2 (Homo sapiens) (O75604 whole entry, looked up): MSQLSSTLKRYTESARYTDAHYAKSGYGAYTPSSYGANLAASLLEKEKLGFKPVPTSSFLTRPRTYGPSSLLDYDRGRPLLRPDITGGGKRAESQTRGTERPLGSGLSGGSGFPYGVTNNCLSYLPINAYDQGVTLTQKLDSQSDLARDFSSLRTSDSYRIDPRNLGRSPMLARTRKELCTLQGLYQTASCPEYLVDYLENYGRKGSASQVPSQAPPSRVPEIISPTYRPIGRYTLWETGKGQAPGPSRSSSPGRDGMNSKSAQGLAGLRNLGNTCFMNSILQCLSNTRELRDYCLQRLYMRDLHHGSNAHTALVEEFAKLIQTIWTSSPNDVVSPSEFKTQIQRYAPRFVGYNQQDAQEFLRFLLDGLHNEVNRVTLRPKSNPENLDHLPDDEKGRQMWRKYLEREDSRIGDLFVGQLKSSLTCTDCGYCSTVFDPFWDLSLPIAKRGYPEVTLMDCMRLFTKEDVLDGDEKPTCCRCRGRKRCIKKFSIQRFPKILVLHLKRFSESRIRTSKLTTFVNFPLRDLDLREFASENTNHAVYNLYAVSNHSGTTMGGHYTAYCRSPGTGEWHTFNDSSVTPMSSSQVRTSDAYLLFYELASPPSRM

SMILES	activity change, negative = inhibition	Potency
COCCn1nnnc1CN(CCc1ccccc1)Cc1cc2ccc(C)cc2[nH]c1=O	-6.85%	
Cc1ccc(S(=O)(=O)N2[C@@H](c3ccc(C(C)(C)C)cc3)C(C(=O)O)=CC[C@H]2c2ccc(C(C)C)cc2)cc1		3.98 µM (active)
O=C(COC(=O)c1c2c(nc3ccccc13)/C(=C/c1ccco1)CC2)NC1CCCC1		3.55 µM (active)
COc1cc(-c2nc(-c3ccc4c(c3)-c3ccccc3S4(=O)=O)c(-c3ccccc3)[nH]2)cc(OC)c1O	-23%	
CCOc1ccc(NC(=O)N(CCCN2CCOCC2)Cc2cccnc2)cc1	3.46%	
CSC1=NCCN1C(=O)Cc1ccc(F)cc1	6.29%	
O=C(CSc1nc2ccccc2s1)NCCCN1CCOCC1	-12.4%	
Cc1n[nH]c(C)c1S(=O)(=O)N1CCCC(C(=O)NC2CCCc3ccccc32)C1 (centres undefined)	2.63%	
c1ccc(-c2ccccc2OCCCN2CCOCC2)cc1	3.46%	
CCOC(=O)c1sc(NC(=O)Nc2ccccc2)cc1C	-16.1%	
CCOc1ccc(NC(=O)CSc2nnc(Cn3c(=O)sc4ccccc43)n2C)cc1	-1.33%	
COc1cccc(C(=O)NC(C)c2ccc(-c3ccccc3)cc2)c1OC (centres undefined)	-7.15%	
COc1ccc(NC(=O)C2CC(=O)OC2c2ccccc2)cc1 (centres undefined)	-14.6%	
O=C1NC[C@@H](c2ccccc2)OC(=O)[C@@H](Cc2ccc(F)cc2)CC/C=C/C[C@@H]1CC(=O)N(CCO)Cc1ccccc1	-19.6%	
CCCCOC1(c2ccccc2)NC(=S)NN=C1c1ccccc1 (centres undefined)	-3.04%	
COc1ccc(NC(=O)CSc2nc3sc(C)cc3c(=O)n2C)c(OC)c1	-14.9%	
CCOC(=O)c1ccc(NC(=O)C2=C(C)Nc3nc(CCCO)nn3C2c2cccc(C)c2)cc1 (centres undefined)	0.0256%	
COC(=O)c1[nH]c2cc(OC)ccc2c1N	-7.95%	
CC(=O)c1ccc2c(c1)C1C=CCC1C(C(=O)O)N2 (centres undefined)		10 µM (active)
CC(OC(=O)CN(C)S(=O)(=O)c1ccc(Cl)cc1)C(=O)Nc1ccc(N2CCOCC2)cc1 (centres undefined)	4.42%	

SMILES	activity change, negative = inhibition	Potency
Cc1ccc(S(=O)(=O)N2[C@@H](c3ccc(Cl)cc3)C(C(=O)O)=CC[C@H]2c2ccc(C(C)C)cc2)cc1		10 µM (active)
CCCn1c(C)cc(C)c(C#N)c1=O	-1.87%	
CCCn1c(NC(=O)c2ccc(Br)cc2)nc2ccccc21	0.793%	
COc1ccc(/C=C2\SC(=S)N(NS(=O)(=O)c3ccc(C)cc3)C2=O)c(OC)c1		10 µM (active)
O=C(N/C(=C/c1cccnc1)C(=O)N1CCOCC1)c1ccco1	-3.6%	
CC(=O)NS(=O)(=O)c1ccc(NC(=O)c2cc(-c3ccc(C)c(C)c3)nc3ccccc23)cc1		11.2 µM (active)
COc1cccc(OC)c1-c1nn2c(-c3cc(-c4ccccc4)n[nH]3)nnc2s1		6.31 µM (active)
CCOC(=O)c1[nH]c2ccc(OC)cc2c1NC(=O)CCN1CCC(C)CC1	-3.42%	
COc1ccc2[nH]c(=O)c(CN(C3CCCCC3)C(c3nnnn3Cc3ccco3)C(C)C)cc2c1 (centres undefined)		3.98 µM (active)
CCN1C(=O)C(NC(C)=O)c2cc(OC)ccc21 (centres undefined)	-11.5%	
COC(=O)C1CCN(C(=O)c2cc(-c3ccco3)nc3ccccc23)CC1		3.55 µM (active)
Cc1nn(CC(=O)Nc2cccc(S(N)(=O)=O)c2)c(C)c1[N+](=O)[O-]	-4.84%	
Nn1c(Nc2ccccc2)nc2ccccc2c1=O	-0.213%	
COc1cc(C(O)P(=O)(OC(C)C)c2ccc(N(C)C)cc2)cc(OC)c1OC (centres undefined)	-2.03%	
O=C(/C(=N/N=C/c1ccc(O)c(O)c1O)c1ccccc1)c1ccccc1		2.51 µM (active)
Cc1ccc(C(=O)N(C)CC(=O)Nc2cccc(C)c2C)o1	-0.589%	
CCOC(=O)c1c(C)n(-c2ccc(C)cc2)c2ccc(OCC(O)CN3CCN(C)CC3)cc12 (centres undefined)	1.5%	
Cn1ccc(=Nc2ccc(NC(=O)c3ccc(N=c4ccn(C)c5ccc([N+](=O)[O-])cc45)cc3)cc2)cc1	0.599%	
N=c1sccn1CC(=O)Nc1ccc(S(=O)(=O)N2CCOCC2)cc1	12.8%	
